Assay outcomes: PubChem, The Scripps Research Institute Molecular Screening Center
PME-1 primary – blocks human protein phosphatase methylesterase 1; recombinant PME-1, FP-Rh probe fluorescence polarization; inhibition, % at 5.9 µM; AID 2130; 320,000 compounds, 0.53% hits;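 active = inhibition above the campaign mean of all compounds plus 3 SD, cut at about 26% in these data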;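 also: competitive labeling of PME-1 active site by serine hydrolase directed probe; 0% = PME-1 with DMSO and 100% = wells lacking PME-1 enzyme; inhibitors block probe labeling so polarization falls and inhibition rises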
LYPLA1 inh – counter-screen for PME1 inhibitors: inhibitors of human LYPLA1; O75608; recombinant LYPLA1, FP-Rh probe fluorescence polarization; inhibition, % at 5.9 µM; 320,000 compounds, 0.16% hits;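 active = inhibition above the mean of all tested compounds plus 3 SD, set per campaign, cut at about 14% in these data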;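 also: inhibitors block serine hydrolase probe labeling of LYPLA1 so polarization falls; 0% = enzyme with DMSO and 100% = wells lacking LYPLA1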
Target sequence (O75608 whole entry, looked up): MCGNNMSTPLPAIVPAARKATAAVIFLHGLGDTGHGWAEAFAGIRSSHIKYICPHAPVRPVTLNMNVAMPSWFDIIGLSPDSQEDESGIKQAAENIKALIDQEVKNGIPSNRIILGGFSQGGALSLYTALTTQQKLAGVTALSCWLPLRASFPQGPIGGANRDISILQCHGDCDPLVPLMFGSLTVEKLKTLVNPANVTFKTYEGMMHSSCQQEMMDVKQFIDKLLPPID
GSTO1 counter – counter-screen for RBBP9 inhibitors: inhibitors of human GSTO1; P78417; recombinant GSTO1, activity-based probe fluorescence polarization; inhibition, % at 5.96 µM; 300,000 compounds, 1.1% hits;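 active = inhibition above the campaign mean inhibition plus 3 SD, cut at about 35% in these data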;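 also: 0% = GSTO1-1 with DMSO and 100% = wells lacking GSTO1-1 enzyme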
Target sequence (P78417 whole entry, looked up): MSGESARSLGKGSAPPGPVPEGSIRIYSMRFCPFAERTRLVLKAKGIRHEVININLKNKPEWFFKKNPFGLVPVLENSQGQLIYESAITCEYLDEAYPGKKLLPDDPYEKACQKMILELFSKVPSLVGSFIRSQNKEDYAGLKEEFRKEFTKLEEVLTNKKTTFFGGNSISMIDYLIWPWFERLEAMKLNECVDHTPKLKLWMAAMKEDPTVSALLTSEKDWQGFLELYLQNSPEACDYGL
PAD4 FP inh – blocks human protein arginine deiminase 4. Q9UM07. recombinant PAD4, RCA probe fluorescence polarization. inhibition, % at 6.36 µM. 330,000 compounds, 0.41% hits. AID 485272;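 active = percent inhibition above a cutoff equal to the mean of all tested compounds plus 3 SD, cut at about 15% in these data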;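 also: 0% = PAD4 with RCA probe and DMSO and 100% = probe without PAD4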
LYPLA2 counter – counter-screen for PME1 inhibitors: inhibitors of human LYPLA2; O95372; recombinant LYPLA2, FP-Rh probe fluorescence polarization; inhibition, % at 5.9 µM; 320,000 compounds, 0.38% hits; AID 2177;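 active = inhibition above the screen-wide mean plus 3 SD, limit set per campaign, cut at about 26% in these data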;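 also: 0% = LYPLA2 with DMSO and 100% = wells lacking LYPLA2 enzyme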
Fam108B inh – counter-screen for RBBP9 inhibitors: inhibitors of mouse Fam108B; recombinant Fam108B, FP-Rh probe fluorescence polarization; inhibition, % at 9.51 µM; 300,000 compounds, 0.33% hits;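 active = inhibition above the screen mean inhibition plus 3 SD, computed separately per campaign, cut at about 18% in these data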;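 also: inhibitors lower polarization as less probe binds the enzyme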
GSTO1 inh conf – GSTO1 (human) inhibition, confirmation; shares compounds with GSTO1 counter; recombinant GSTO1, probe fluorescence polarization; inhibition, % at 5.96 µM; 2,400 compounds, 54% hits; AID 2176;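 active = inhibition above the primary screen's cutoff, its mean inhibition plus 3 SD, cut at about 35% in these data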;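 also: loss of polarization as inhibitors block binding of rhodamine sulfonate ester activity probe; 0% = GSTO1 with DMSO and 100% = wells lacking GSTO1 enzyme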
GSTO1 recomb ABPP – blocks recombinant human glutathione S-transferase omega 1; shares compounds with GSTO1 counter; recombinant GSTO1, gel ABPP SE-Rh probe fluorescence; inhibition, % at 1 µM; 130 compounds, 30% hits;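 active = inhibition of the enzyme GSTO1 above about 75%, limit read from the data; inactive = inhibition below that limit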
An asterisk follows results filed as active; x = no result given. Hits are enriched below; roughly 1.8% of the tested compounds scored in any of these assays.

SMILES	PME-1 primary	LYPLA1 inh	GSTO1 counter	PAD4 FP inh	LYPLA2 counter	Fam108B inh	GSTO1 inh conf	others
O=C(N/N=C/c1cccc(F)c1)c1cc(-c2ccco2)nc2ccccc12	1	-17	41*	1	-11	8	25
COCCn1c(SCCCC(=O)c2ccc(Br)cc2)nnc1-c1ccncc1	-4	1	7	-4	-5	-1	x
NN1C(=O)/C(=C\c2ccco2)SC1=S	0	0	43*	6	10	5	16
O=[N+]([O-])c1ccc(O)c2ncccc12	1	-1	45*	-10	4	6	23
C=CC[C@@H](CC(=O)N(CCO)Cc1ccccc1)C(=O)NC[C@H](OC(=O)[C@@H](CC=C)Cc1ccc(F)cc1)c1ccccc1	x	x	x	7	x	x	x
C[C@@H]1NS(=O)(=O)[C@H]2C[C@@H]3C=C[C@]2(O3)[C@H]1OC(=O)c1ccc(C(C)(C)C)cc1	-4	-1	x	1	0	x	x
CC(C(=O)OCC(=O)Nc1cccc(S(=O)(=O)N2CCOCC2)c1)N1C(=O)c2ccccc2C1=O (centres undefined)	-3	-4	39*	2	0	4	24
CC(C)C(=O)N(c1cc2sc(=O)oc2c2ccccc12)S(=O)(=O)c1cccs1	-1	-5	85*	11	9	6	43*
CCOc1ccc(C(=O)N/N=C/c2ccc(-c3ccc(S(=O)(=O)Nc4ncccn4)cc3)o2)cc1	-7	-8	-18	-2	-7	-3	x
Cc1[nH]c2ccccc2c1/C=N/Nc1ccc([N+](=O)[O-])cc1	0	-20	-36	-22	-15	17	x
COC(=O)CCCC1=CC2=C(c3ccccc3)C(=O)C(C)(OC(=O)C3CCCC3)C(=O)C2=CN1CC(C)C (centres undefined)	6	-2	52*	-16	4	3	6
O=C(CCS(=O)(=O)c1ccc(Cl)cc1)NCCN1C(=O)S/C(=C\c2ccccc2F)C1=O	-7	-6	2	4	1	-1	x
CCOC(=O)[C@@H]1[C@H]2COc3ccccc3[C@@H]2N2C(=O)N(c3ccccc3)C(=O)[C@]12C	3	1	4	2	-4	0	x
CC(=O)Nc1ccnn1C1CCN(C(=O)c2cccc(C)c2C)CC1	-8	-2	-6	3	0	0	x
O=C(O)C1=NN(c2ccccc2)C(=O)C1	-1	1	48*	-1	6	7	11
Oc1cccc(/C=N/NC(=S)Nc2cccnc2)c1O	5	-5	79*	0	-2	9	27
CCOc1ccc(C2/C(=C(\O)c3ccc4c(c3)OCCO4)C(=O)C(=O)N2Cc2cccnc2)cc1OCC (centres undefined)	4	-1	1	-5	-7	0	x
NC(CO)C(=O)NNCc1ccc(O)c(O)c1O (centres undefined)	-17	-18	88*	-11	-31	6	72*
O=C(O)CSc1nnc(-c2ccccc2)c(-c2ccccc2)n1	2	0	5	-4	2	-1	x
COc1ccc(CCNC(=O)c2cc(COc3c(C)cccc3C)on2)c(OC)c1	0	6	6	0	7	-5	x
COc1ccc(-c2cc(CCC(=O)N3CCN(c4cc(C)ccc4C)CC3)on2)cc1	x	x	x	2	x	x	x
COc1cccc(N=Nc2ccc(O)c3ncccc23)c1	13	-8	39*	-10	2	9	1
C=CCN(CC=C)Cc1c(O)ccc2c1oc(=O)c1ccccc12	5	3	55*	0	2	-2	29
Cc1ccc([N+](=O)[O-])cc1NC(=O)Nc1onc(C)c1C	-1	0	0	2	0	1	x
COC(=O)CCCC1=CC2=C(c3ccccc3)C(=O)C(C)(OC(=O)C3CCCC3)C(=O)C2=CN1CC1CC1 (centres undefined)	7	-4	49*	-6	1	-1	8
Cc1ccc(N2C(=O)C3CCC(C)(C2=O)C3(C)C)cc1 (centres undefined)	-2	1	7	-1	4	-1	x
COc1cc(OC)c(NC2=CC(=O)C(=O)c3ccccc32)cc1Cl	10	3	79*	11	10	17	77*
